Test results from PubChem BioAssay (NCATS).
Records with an inconclusive call do not appear. Where a call stands in place of a potency, no number is given. Values without a mark were called inactive. The source made the active and inactive calls. Calls follow the shape of the dose curve; as a rule, active = well fitted inhibition curve with a large enough effect; inconclusive = small, poorly fitted or top-dose-only effect; inactive = no such curve, though single readings can be large or run the other way.

Assay: Primary qHTS for small molecule stabilizers of the endoplasmic reticulum resident proteome: Secreted ER Calcium Modulated Protein (SERCaMP) assay (AID 1508630)
Conditions: SH-SY5Y GLuc-SERCaMP (Gaussia luciferase released on ER calcium loss) secretion, thapsigargin, luminescence; series mostly up to 38.4 µM; activity change, negative = inhibition: at the top concentration
Text: Assay Provider: Brandon K. Harvey Ph.D.
National Institute on Drug Abuse, National Institutes of Health, Baltimore, MD
Endoplasmic reticulum (ER) dysregulation is associated with human pathologies including neurodegenerative, cardiovascular, muscular, and diabetic conditions. Maintenance of ER calcium is critical for functions of the ER and its depletion can lead to loss of ER resident proteins, in a process termed exodosis. Therapeutic compounds capable of attenuating the redistribution of ER proteins under pathological conditions may slow or stop disease progression. To identify such compounds, we performed a quantitative high-throughput screen (qHTS) using the SERCaMP assay, which monitors secretion of ER resident proteins triggered by calcium depletion.
SERCaMP was initially developed as a reporter of ER calcium homeostasis using a Gaussia luciferase with a modified signal peptide and carboxy-terminus (GLuc-SERCaMP), modifications that confer secretion of the reporter in response to ER calcium depletion (Henderson et al., 2014). The assay was used to screen 9,501 compounds, including a collection of drugs approved by the FDA (US), EMA (EU), NHI (Japan), and HC (Canada) regulatory agencies (Huang et al., 2011). Since the SERCaMP reporter reflects the exodosis phenomenon (Trychta et al., 2018a), compounds identified in the screen have the potential to prevent exodosis by different mechanisms such as stabilizing ER calcium or augmenting ERS retrieval.
1. Henderson, M.J., Wires, E.S., Trychta, K.A., Richie, C.T., and Harvey, B.K. (2014). SERCaMP: a carboxy-terminal protein modification that enables monitoring of ER calcium homeostasis. Mol Biol Cell 25, 2828-2839.
2. Huang, R., Southall, N., Wang, Y., Yasgar, A., Shinn, P., Jadhav, A., Nguyen, D.T., and Austin, C.P. (2011). The NCGC pharmaceutical collection: a comprehensive resource of clinically approved drugs enabling repurposing and chemical genomics. Sci Transl Med 3, 80ps16.
3. Trychta, K.A., Back, S., Henderson, M.J., and Harvey, B.K. (2018a). KDEL Receptors Are Differentially Regulated to Maintain the ER Proteome under Calcium Deficiency. Cell Rep 25, 1829-1840 e1826.
SEQUENCE No. (1, 2, 3, etc.); […] (e.g., Cells, Incubation, Reagent, etc.); VALUE and DESCRIPTION.
1; Reagent; 5 uL; 1000 SH-SY5Y cells per wells
3; Compound; 23 nL; Control inhibitor / compound library
5; Reagent; 100 nM; Thapsigargin
7; Reagent; 1 uL; 0.5x coelenterazine
8; Detection; Luminescence; ViewLux imaging system
NOTES (numbers refer to sequence above)
1; SH-SY5Y human neuroblastoma cells stably expressing GLuc-SERCaMP (SH-SY5Y-GLuc-ASARTDL) cells were seeded in 1,536 well white tissue culture treated plates (Corning, Cat# 7464) in DMEM-high glucose-sodium pyruvate (ThermoFisher Scientific, Cat #10569) supplemented with 10% bovine growth serum (Hyclone), 10 U/ml penicillin (Gibco), 10 ug/ml streptomycin (Gibco), and 20 mM HEPES.
2; Assay plates were incubated for 5 hour at 37C in a humidified incubator containing 5% CO2.
3; qHTS libraries (23 nl, final concentrations of 1.53 uM, 7.67 uM, 38.3 uM) or controls (neutral control: DMSO, positive control: dantrolene) were added using a Kalypsis pin-tool Robotic System equipped with 1536 pinheads.
4; Cells were then incubated for 16 hours at 37C, 5% CO2.
5; Thapsigargin was added at 100 nM to deplete ER calcium stores.
6; Cells were incubated for 4 hour (37 °C, 5% CO2)
7; Gaussia luciferase in the medium was measured by adding 1 ul of 0.5x coelenterazine (final concentration 0.07x) prepared in Gaussia Luciferase Glow Assay Buffer (Pierce), without addition of the Cell Lysis Buffer Reagent.
8; Luminescence was measured using a ViewLux […] CCD imaging system (Perkin Elmer) equipped with clear filters. […] The same controls were also used for the calculation of the Z' factor, a measure of assay quality control, as previously described (Zhang et al., 1999). […]
With `CC(=O)[C@@]1(O)CC[C@H]2[C@@H]3CCC4=CC(=O)CC[C@]4(C)[C@H]3CC[C@@]21C` the Potency was “inactive”.
For `COCC(=O)O[C@]1(CCN(C)CCCc2nc3ccccc3[nH]2)CCc2cc(F)ccc2[C@@H]1C(C)C`, the Potency was “inactive”.
In the case of `CCN(Cc1ccncc1)C(=O)C(CO)c1ccccc1` (stereo not given), the Potency is reported as “inactive”.
With `C[N+](C)(C)CCOC(=O)CCC(=O)OCC[N+](C)(C)C` the “activity change, negative = inhibition” value was -21.3%.
For `COc1ccc(CCN(C)CCCC(C#N)(c2cc(OC)c(OC)c(OC)c2)C(C)C)cc1OC` (stereo not given), the “activity change, negative = inhibition” value was 11.7%.
In the case of `CCCOc1ccccc1-c1nc2n[nH]nc2c(=O)[nH]1`, the “activity change, negative = inhibition” value is reported as -26.1%.
In the case of `Cc1scc2c1N(C(=O)CN1CCN(C)CC1)c1ccccc1NC2=O`, the Potency is reported as “inactive”.
For `CC(C)(C)NCC(O)c1cc(O)cc(O)c1` (stereo not given), the Potency was “inactive”.
For `NS(=O)(=O)c1cc2c(cc1Cl)NC(C1CC3C=CC1C3)NS2(=O)=O` (stereo not given), the Potency was “inactive”.
In the case of `O=C1NCN(c2ccccc2)C12CCN(CCCC(c1ccc(F)cc1)c1ccc(F)cc1)CC2`, the “activity change, negative = inhibition” value is reported as -27.1%.
For `NC(=O)c1cn(Cc2c(F)cccc2F)nn1`, the Potency was “inactive”.
In the case of `CN1C(=O)CC[C@H]1c1cccnc1`, the Potency is reported as “inactive”.
With `C=CCc1ccccc1OCC(O)CNC(C)C` (stereo not given) the Potency was “inactive”.
With `CC(N=C(NC#N)Nc1ccncc1)C(C)(C)C` (stereo not given) the Potency was “inactive”.
For `CC(C)(Oc1ccc(CCNC(=O)c2ccc(Cl)cc2)cc1)C(=O)O`, the Potency was “inactive”.
For `c1cnc(N2CCN(Cc3ccc4c(c3)OCO4)CC2)nc1`, the Potency was “inactive”.
For `CC(=O)OCC1=C(C(=O)O)N2C(=O)[C@@H](NC(=O)Cc3cccs3)[C@H]2SC1`, the “activity change, negative = inhibition” value was -23%.
For `CC(C)NCC(O)c1cc(O)cc(O)c1` (stereo not given), the “activity change, negative = inhibition” value was -15.3%.
With `CCOC(=O)C1=C(C)NC(C)=C(C(=O)OC)C1c1cccc(Cl)c1Cl` (stereo not given) the Potency was “inactive”.
In the case of `O=C(O)CN(CCN(CC(=O)O)CC(=O)O)CCN(CC(=O)O)CC(=O)O`, the “activity change, negative = inhibition” value is reported as -27.6%.
For `CN(C)CCCN1c2ccccc2Sc2ccc(C(F)(F)F)cc21`, the “activity change, negative = inhibition” value was -1.45%.
In the case of `NC(=O)c1ncn([C@@H]2O[C@H](CO)[C@@H](O)[C@H]2O)c1O`, the “activity change, negative = inhibition” value is reported as 0.511%.
In the case of `Cc1cccc(C)c1NC(=O)C(C)N` (stereo not given), the “activity change, negative = inhibition” value is reported as -9.17%.
With `CN1CCN(CC(=O)N2c3ccccc3C(=O)Nc3cccnc32)CC1` the Potency was “inactive”.
In the case of `CC1=NS(=O)(=O)c2cc(Cl)ccc2N1`, the Potency is reported as “inactive”.
For `CC(=O)OC(C)C[N+](C)(C)C` (stereo not given), the Potency was “inactive”.
With `CCCNC(C)C(=O)Nc1ccccc1C` (stereo not given) the “activity change, negative = inhibition” value was -24.3%.
In the case of `Nc1c2c(nc3ccccc13)CCCC2O` (stereo not given), the Potency is reported as “inactive”.
In the case of `CCOC(=O)c1cnc2c(cnn2CC)c1NN=C(C)C`, the Potency is reported as “inactive”.
With `CCCN(CCC)CCc1cccc2c1CC(=O)N2` the “activity change, negative = inhibition” value was -11.5%.
For `CCCCOCCOCCOCc1cc2c(cc1CCC)OCO2`, the Potency was “inactive”.
With `NC1=NCC2c3ccccc3Cc3ccccc3N12` (stereo not given) the “activity change, negative = inhibition” value was 1.38%.
In the case of `CN(C)CCOC(=O)COc1ccc(Cl)cc1`, the Potency is reported as “inactive”.
In the case of `CCCCNC(=O)NS(=O)(=O)c1ccc(C)cc1`, the Potency is reported as “inactive”.
For `C[n+]1cc2c3c(ccc2c2ccc4cc5c(cc4c21)OCO5)OCO3`, the Potency was “inactive”.
For `NC/C=C/C(=O)O`, the “activity change, negative = inhibition” value was 18.1%.
For `CC(C(=O)O)c1ccc(CC2CCCC2=O)cc1` (stereo not given), the Potency was “inactive”.
For `CC(C)NNC(=O)c1ccncc1`, the “activity change, negative = inhibition” value was 20.5%.
With `C[C@H](CS)C(=O)N1CCC[C@H]1C(=O)O` the Potency was “inactive”.
With `O=C(O)CCCCCCCC(=O)O` the Potency was “inactive”.
